The supplement of paper PMC8728848
The entries come from a sample that favours the strongest signals as a whole.

What was measured:
Assay in all cases: glycan array binding signal (z-score within array); higher = stronger binding
Conditions in all cases: glycan notation: IUPAC condensed, linker removed
[1] = target: Fuc(a1-2)Gal(b1-3)GalNAc
Method in brief: (§1)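 Negative Z-scores can be read as non-binding. The Z-score is calculated within each array and then averaged across arrays of one protein sequence at different concentrations or buffers and across linkers. Arrays, 3228 in all, were curated from the Consortium for Functional Glycomics database and kept only where the protein sequence was available.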

[2] = target: Fuc(a1-2)Gal(b1-3)GalNAc(b1-4)[Neu5Ac(a2-3)]Gal(b1-4)Glc
Method in brief: as §1

[3] = target: Fuc(a1-2)Gal(b1-4)Glc
Method in brief: as §1

[4] = target: Fuc(a1-2)Gal(b1-4)[Fuc(a1-3)]GlcNAc(b1-3)Gal(b1-4)[Fuc(a1-3)]GlcNAc(b1-3)Gal(b1-4)[Fuc(a1-3)]GlcNAc
Method in brief: as §1

[5] = target: Fuc(a1-2)Gal6S(b1-3)GlcNAc6S
Method in brief: as §1

[6] = target: Fuc(a1-2)[Gal(a1-3)]Gal(b1-3)GlcNAc
Method in brief: as §1

[7] = target: Fuc(a1-2)[Gal(a1-3)]Gal(b1-3)GlcNAc(b1-2)Man(a1-3)[Fuc(a1-2)[Gal(a1-3)]Gal(b1-3)GlcNAc(b1-2)Man(a1-6)]Man(b1-4)GlcNAc(b1-4)[Fuc(a1-6)]GlcNAc
Method in brief: as §1

[8] = target: Fuc(a1-2)[Gal(a1-3)]Gal(b1-4)GlcNAc(b1-2)Man(a1-3)[Fuc(a1-2)[Gal(a1-3)]Gal(b1-4)GlcNAc(b1-2)Man(a1-6)]Man(b1-4)GlcNAc(b1-4)GlcNAc
Method in brief: as §1

[9] = target: Fuc(a1-2)[GalNAc(a1-3)]Gal(b1-3)GlcNAc(b1-2)Man(a1-3)[Fuc(a1-2)[GalNAc(a1-3)]Gal(b1-3)GlcNAc(b1-2)Man(a1-6)]Man(b1-4)GlcNAc(b1-4)[Fuc(a1-6)]GlcNAc
Method in brief: as §1

[10] = target: Fuc(a1-2)[GalNAc(a1-3)]Gal(b1-3)GlcNAc(b1-6)GalNAc
Method in brief: as §1

[11] = target: Gal(a1-3)[Gal(a1-4)]Gal(b1-4)GlcNAc
Method in brief: as §1

[12] = target: Gal(a1-4)Gal(b1-3)GlcNAc(b1-2)Man(a1-3)[Gal(a1-4)Gal(b1-3)GlcNAc(b1-2)Man(a1-6)]Man(b1-4)GlcNAc(b1-4)GlcNAc
Method in brief: as §1

[13] = target: Gal(b1-3)Gal(b1-4)GlcNAc
Method in brief: as §1

[14] = target: Gal(b1-3)GlcNAc(b1-2)Man(a1-3)[Gal(b1-3)GlcNAc(b1-2)Man(a1-6)]Man(b1-4)GlcNAc(b1-4)GlcNAc
Method in brief: as §1

[15] = target: Gal(b1-3)GlcNAc(b1-3)Gal(b1-4)[Fuc(a1-3)]GlcNAc
Method in brief: as §1

[16] = target: Gal(b1-3)GlcNAc(b1-6)[Gal(b1-3)]GalNAc
Method in brief: as §1

[17] = target: Gal(b1-4)GlcNAc(b1-2)Man(a1-3)[Gal(b1-4)GlcNAc(b1-2)Man(a1-6)]Man(b1-4)GlcNAc(b1-4)[Fuc(a1-6)]GlcNAc
Method in brief: as §1

[18] = target: Gal(b1-4)GlcNAc(b1-2)Man(a1-3)[Gal(b1-4)GlcNAc(b1-2)Man(a1-6)][Gal(b1-4)GlcNAc(b1-4)]Man(b1-4)GlcNAc(b1-4)[Fuc(a1-6)]GlcNAc
Method in brief: as §1

[19] = target: Gal(b1-4)GlcNAc(b1-2)Man(a1-3)[Gal(b1-4)GlcNAc(b1-2)Man(a1-6)][GlcNAc(b1-4)]Man(b1-4)GlcNAc(b1-4)[Fuc(a1-6)]GlcNAc
Method in brief: as §1

[20] = target: Gal(b1-4)GlcNAc(b1-3)Gal(b1-4)GlcNAc(b1-2)Man(a1-3)[Gal(b1-4)GlcNAc(b1-3)Gal(b1-4)GlcNAc(b1-2)Man(a1-6)]Man(b1-4)GlcNAc(b1-4)[Fuc(a1-6)]GlcNAc
Method in brief: as §1

[21] = target: Gal(b1-4)GlcNAc(b1-3)Gal(b1-4)GlcNAc(b1-3)Gal(b1-4)GlcNAc(b1-2)Man(a1-3)[Gal(b1-4)GlcNAc(b1-3)Gal(b1-4)GlcNAc(b1-3)Gal(b1-4)GlcNAc(b1-2)Man(a1-6)]Man(b1-4)GlcNAc(b1-4)GlcNAc
Method in brief: as §1

[22] = target: Gal(b1-4)GlcNAc(b1-3)Gal(b1-4)GlcNAc(b1-3)Gal(b1-4)GlcNAc(b1-2)[Gal(b1-4)GlcNAc(b1-3)Gal(b1-4)GlcNAc(b1-3)Gal(b1-4)GlcNAc(b1-6)]Man(a1-6)[Gal(b1-4)GlcNAc(b1-3)Gal(b1-4)GlcNAc(b1-3)Gal(b1-4)GlcNAc(b1-2)Man(a1-3)]Man(b1-4)GlcNAc(b1-4)[Fuc(a1-6)]GlcNAc
Method in brief: as §1

[23] = target: Gal(b1-4)GlcNAc(b1-3)Gal(b1-4)GlcNAc(b1-3)Gal(b1-4)GlcNAc(b1-3)Gal(b1-4)GlcNAc(b1-2)Man(a1-3)[Gal(b1-4)GlcNAc(b1-3)Gal(b1-4)GlcNAc(b1-3)Gal(b1-4)GlcNAc(b1-3)Gal(b1-4)GlcNAc(b1-2)Man(a1-6)]Man(b1-4)GlcNAc(b1-4)GlcNAc
Method in brief: as §1

[24] = target: Gal(b1-4)GlcNAc(b1-3)Gal(b1-4)GlcNAc(b1-3)Gal(b1-4)GlcNAc(b1-3)Gal(b1-4)GlcNAc(b1-3)Gal(b1-4)GlcNAc(b1-2)Man(a1-3)[Gal(b1-4)GlcNAc(b1-3)Gal(b1-4)GlcNAc(b1-3)Gal(b1-4)GlcNAc(b1-3)Gal(b1-4)GlcNAc(b1-3)Gal(b1-4)GlcNAc(b1-2)Man(a1-6)]Man(b1-4)GlcNAc(b1-4)GlcNAc
Method in brief: as §1

[25] = target: Gal3S(b1-4)[Fuc(a1-3)]GlcNAc6S
Method in brief: as §1

[26] = target: Gal3S6S(b1-4)GlcNAc
Method in brief: as §1

[27] = target: Glc(a1-6)Glc(a1-6)Glc(a1-6)Glc
Method in brief: as §1

B1: PX14343G-pdi-535-24-535 (Parabacteroides distasonis) (protein)
chain: LDTVPKDQLAPSTTWQTEADAKGFIVGCYKDLLDGNTLLYLDCGSDIGYNNFPWEGFRPWGDGSLSSSNPGQILYDYKSIRKANTFLENVDKVTFSSDAVKANYVAQAKAIRAYKYFLMNWWYGGVPIISSYSSADEAKVERNTEQEVRDYIAKDLDEALAGIAEAPEARGYIAKGAVLAIKMREALYYGDWQKAKDAAKAIIDLKQYELDPDYTNLFKVSGVDSKEIILADQNIETLDGLGTIGQMYNNVDQGWSSIVPTQNLVDMYEMSDGLTKEESKTYDAKHPFANRDPRMAMTILYPGRDWRGDVLNTLDEKLQDGTVNKNFPTYTDNASKSALTWAKYLDPMDQYGDVWSSGACPIVFRYAEVLLTYAEAANELSGPSDEIYGYLNQIRQRVGMGEVDKAKYGTKDKLRELIRRERTVELAGEGLRRADIVRWQEDGKMLAEKVMNGDLLRVTGTINYGESEPTKRAEITGTAVIETRQFSSRNRYLPIPQTSMDKNPNLKQNPGY
glycan array binding signal (z-score) [1]: -1.05 | glycan array binding signal (z-score) [2]: -0.439 | glycan array binding signal (z-score) [3]: -0.597 | glycan array binding signal (z-score) [4]: -0.34 | glycan array binding signal (z-score) [5]: 0.336 | glycan array binding signal (z-score) [6]: 0.064 | glycan array binding signal (z-score) [7]: -0.242 | glycan array binding signal (z-score) [8]: 2.43 | glycan array binding signal (z-score) [9]: -1.2 | glycan array binding signal (z-score) [10]: -0.366 | glycan array binding signal (z-score) [11]: 2.67 | glycan array binding signal (z-score) [12]: -0.566 | glycan array binding signal (z-score) [13]: 0.673 | glycan array binding signal (z-score) [14]: 0.51 | glycan array binding signal (z-score) [15]: -0.53 | glycan array binding signal (z-score) [16]: 0.402 | glycan array binding signal (z-score) [17]: -0.363 | glycan array binding signal (z-score) [18]: -0.426 | glycan array binding signal (z-score) [19]: -0.515 | glycan array binding signal (z-score) [20]: 2.06 | glycan array binding signal (z-score) [21]: 1.65 | glycan array binding signal (z-score) [22]: 3.07 | glycan array binding signal (z-score) [23]: 0.004 | glycan array binding signal (z-score) [24]: 2.76 | glycan array binding signal (z-score) [25]: 2.01 | glycan array binding signal (z-score) [26]: 0.193 | glycan array binding signal (z-score) [27]: 0.739
